# Only some compounds are listed: those with a hit (about 19% of all), similar ones and a draw of the others.
# DT40 TDP1 CPT: growth inhibition of DT40 Tdp1-/-;hTDP1 cells with camptothecin (screen for TDP1 inhibitors). AID 686979. actives 12% (n = 420,000). Potency, µM (series often up to 46.2 µM), inactives show top-dose activity change, negative = growth inhibition, actives largely listed as inhibitors. chicken DT40 Tdp1-/-;hTDP1 cells + 20 nM CPT, ATP luminescence, 48 h; also: potency is read from the fitted curve at half-maximal effect; nearly all actives have a fitted effect of over 55% in size
#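 Chicken DT40 Tdp1-/- cells stably complemented with human TDP1 were seeded at 400 cells/well in medium containing 20 nM camptothecin, exposed to pin-transferred compounds, and grown at 37 °C for at least 48 hr. Viability was read as ATP luminescence.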
# Giardia kill: Giardia lamblia killing; Giardia lamblia trophozoite viability; actives 0.15% (n = 340,000); activity change, % at 7.66 µM, hits read low; in the data active = activity change below about -80%; inconclusive = between about -30% and that limit;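 also: parasites exposed to compound for two days anaerobically before the ATP read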
#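 Giardia trophozoites, 100 cells per well, were exposed to compounds for 48 hrs at 37 deg C under anaerobic conditions; viability was then read as ATP content by bioluminescence after 15-30 min at room temperature.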
# IL-1B inflam inh: inflammasome signaling inhibition, IL-1 beta readout; THP-1 LPS/ATP IL-1B secretion, AlphaLISA, 16 h; active compounds read low; activity change, % at 57.5 µM; actives 4.7% (n = 360,000); in the data active = activity change below about -50%; inconclusive = mostly about -30% to -49%
#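 Secreted IL-1B measured by AlphaLISA bead assay after 16 h compound exposure of THP-1 cells; compounds (final up to 57.5 uM) added 1 h before LPS (250 ng/mL) and ATP (1.25 mM) stimulation; lower signal means less secretion.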
# TDP1 inh: inhibitors of human tyrosyl-DNA phosphodiesterase TDP1 | Q9NUW8 | AID 485290 | Potency, µM (top dose mostly 130 µM), for inactives: top-dose activity change, negative = inhibition, actives largely listed as inhibitors | recombinant TDP1, AlphaScreen DNA substrate cleavage | actives 0.28% (n = 350,000); also: potency is read from the fitted curve at half-maximal effect; nearly all actives have a fitted effect of over 40% in size
# Target sequence (Q9NUW8 whole entry, looked up): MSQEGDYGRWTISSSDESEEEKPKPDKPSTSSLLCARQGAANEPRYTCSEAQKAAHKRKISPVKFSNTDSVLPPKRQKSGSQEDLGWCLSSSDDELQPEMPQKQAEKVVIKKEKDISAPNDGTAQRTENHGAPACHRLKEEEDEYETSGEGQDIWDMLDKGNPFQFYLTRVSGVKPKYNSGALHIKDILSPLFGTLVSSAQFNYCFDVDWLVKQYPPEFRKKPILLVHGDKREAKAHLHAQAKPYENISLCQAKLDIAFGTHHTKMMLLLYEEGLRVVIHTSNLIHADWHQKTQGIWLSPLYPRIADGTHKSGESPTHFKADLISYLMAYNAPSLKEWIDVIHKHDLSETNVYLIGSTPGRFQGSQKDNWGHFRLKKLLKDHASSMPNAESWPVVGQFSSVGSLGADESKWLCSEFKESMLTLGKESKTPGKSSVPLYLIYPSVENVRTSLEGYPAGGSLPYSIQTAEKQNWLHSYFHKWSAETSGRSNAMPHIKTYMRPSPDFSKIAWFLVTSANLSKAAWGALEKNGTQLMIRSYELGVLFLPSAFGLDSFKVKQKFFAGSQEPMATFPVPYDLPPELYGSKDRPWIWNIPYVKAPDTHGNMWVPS
#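 Compounds were preincubated with Tdp1 (1 nM final) for 15 min at room temperature before substrate (15 nM final) started a 5 min reaction; beads (10 ug/ml final) were then added for 10 min before AlphaScreen detection.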
# DT40 TDP1 no CPT: qHTS for Inhibitors of human tyrosyl-DNA phosphodiesterase 1 (TDP1): qHTS in cells in absence of CPT; actives 15% (n = 420,000); Potency, µM (highest dose often 46.2 µM), for inactives: top-dose activity change, negative = growth inhibition, actives largely listed as inhibitors; DT40 Tdp1-/- hTDP1 cells, no CPT, ATP luminescence, 48 h; also: potency is read from the fitted curve at half-maximal effect; nearly all actives have a fitted effect of over 55% in size
#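 Camptothecin absent (DMSO only). Human TDP1-complemented DT40 knockout cells, 400 cells/well, 37 °C for minimum 48 hr; ATP measured via CellTiter-Glo, 30 min dark incubation, luminescence.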
# ELG1 DNA repair: ELG1-dependent DNA repair inhibition | Potency, µM (titrated, usually from 46.1 µM), without a hit: at the top dose activity change, negative = inhibition, usual class: inhibitors | actives 2.3% (n = 330,000) | AID 504467 | HEK293T ELG1-luciferase reporter, luminescence, 16 h; DNA damage induced by 5-fluorouridine; also: potency is read from the fitted curve at half-maximal effect; nearly all actives have a fitted effect of over 55% in size
#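 Cells (2,000 per well) received 5-fluorouridine plus test compound or DMSO and were incubated 16 hr at 37 °C, 5% CO2. Luciferase activity was read by luminescence 30 min after ONE-Glo addition; signal suppression marked inhibition of damage-induced ELG1 function.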
# * hit, by the source's call; ? = inconclusive; / = no result given; ! = not active in a repeat; [ ] = another dose, or the depositor's remark. Unless noted, calls follow the shape of the dose curve; as a rule, active = well fitted curve in the direction sought with a large enough effect; inconclusive = small, poorly fitted or top-dose-only effect, or another doubt; inactive = no such curve, though single readings can be large; an effect the other way counts as inactive or inconclusive. % is scaled to controls: 0 for no effect and ±100 for the full control effect.
SMILES,DT40 TDP1 CPT,Giardia kill,IL-1B inflam inh,TDP1 inh,DT40 TDP1 no CPT,ELG1 DNA repair
CC(=O)N1CCc2cc(S(=O)(=O)NC(CC(C)C)C(=O)NCCc3ccccc3)ccc21 (stereo not given),-10%,/,/,-5%,6%,/
COc1ccccc1N1CCN(C(=O)c2ccc3nc(-c4ccco4)c(-c4ccco4)nc3c2)CC1,?,10,?,7%,21µM*,7.3µM*
CC1CCN(C(=S)c2cn(Cc3ccc(F)cc3)c3ccccc23)CC1,?,-7,-13,8%,23µM*,13%
O=C(Nc1nc2ccccc2[nH]1)C1CCC1,?,-4,-16,2%,23µM*,?
CCn1c(COc2ccc(Cl)cc2)nnc1SCc1nc2ccccc2[nH]1,?,15,-18,8%,?,?
CCOC(=O)C(Cc1ccccc1)NC(=O)CCc1nnc2ccc(N3CCCC3)nn12 (stereo not given),?,-12,-6,1%,-22%,22%
CC(C)NC(=S)N/N=C/c1cccs1,0.92µM*,13,-1,5%,0.82µM*,1%
O=C(CSc1nc2ccccc2c(=O)n1CCCC(=O)N1CCCC1)NCc1ccco1,-25%,-2,?,2%,-18%,-7%
CC(C)=CCC/C(C)=C/CNC(=O)C[C@H]1C[C@H](C(=O)N2CCCCC2)[C@@]2(CCc3ccccc3)c3[nH]c4ccc(Cl)cc4c3CCN2C1=O,-7%,4,-4,0%[56.1 µM],-4%,6%
COC(=O)N1CCC2(CC1)CCN(C(c1ccccc1)c1ccccc1)CC2,-6%,/,/,/,?,/
Cc1ccc(NC(=O)c2c(C)oc3ccc(O)c(CN4CCCCC4)c23)cc1,?,/,/,-1%,?,/
Cc1ccc2c(c1)C(c1ccccc1)N(C(=O)COc1ccc(Cl)cc1Cl)CC(=O)N2 (stereo not given),21µM*,/,/,3%,21µM*,/
Cn1c(=O)c2ncn(C)c2n(C)c1=O,23%,1,30,/,-20%,/
CCN(CC)S(=O)(=O)c1ccc(OC)c(NC(=O)/C=C/c2ccco2)c1,?,19,6,/,-21%,23µM*
CCCCC/C=C\C[C@@H](O)/C=C/C=C\C/C=C\CCCC(=O)O,/,/,/,7%,/,/
CCCCn1c(N)c(NCC)c(=O)[nH]c1=O,?,5,32,5%,23µM*,14%
COc1ccc(C2Nc3cccc4cccc(c34)N2)cc1Br,?,1,19,/,?,8%
CCOC(=O)[C@@H]1[C@H]2COc3cc(OC)ccc3[C@H]2N2C(=O)N(c3cccc(F)c3)C(=O)[C@@]12C,?,-29,-18,2%,?,-18%
COC(=O)NC(C(=O)OC)(C(=O)OC)c1ccccc1,/,/,/,4%,/,/
CN(Cc1ccccn1)C(=O)c1cc(COc2ccc(F)c(F)c2)on1,18µM*,/,-14,/,?,/
CC[C@H]1OC(=O)[C@H](C)C(=O)[C@H](C)[C@@H](O[C@@H]2O[C@H](C)C[C@H](N(C)C)[C@H]2O)[C@](C)(OC)C[C@@H](C)C(=O)[C@H](C)[C@H]2N(CCCCn3cnc(-c4cccnc4)c3)C(=O)O[C@]12C,2.4µM*!,/,/,/,2.1µM*,/
Cc1ccc(C(=O)COc2ccccc2-c2ccccc2)cc1,23µM*,-12,-4,?,26µM*,1%
Cc1ccc(Nc2ccc([N+](=O)[O-])nc2[N+](=O)[O-])cc1,?,-96*,-1,4%,?,4%
Cc1ccc2nc(-c3ccc(NC(=O)COC(=O)c4ccco4)cc3)sc2c1,-22%,-14,-51*,1%,?,?
COc1ccc(NC(=O)CN(c2ccc(C)cc2)S(=O)(=O)c2cccc3nonc23)cc1OC,-19%,/,/,7%,16µM*,/
SMILES,DT40 TDP1 CPT,Giardia kill,IL-1B inflam inh,TDP1 inh,DT40 TDP1 no CPT,ELG1 DNA repair
COc1ccccc1CNC(=O)CCCCn1c(=O)c2ccccc2n(Cc2ccccc2F)c1=O,3.7µM*,/,/,4%,2.3µM*,/
O=C(CCN1C(=O)C2CCCCC2C1=O)Nc1nc(-c2ccccc2)cs1 (stereo not given),?,-17,11,7%,?,?
Cc1ccc(-c2[nH]ncc2CNC(C)c2ccccc2)cc1 (stereo not given),?,14,/,5%,?,/
COc1ccc(/C(C)=N/Nc2ccc(F)cc2F)c(O)c1,22%,-1,-2,9%,-3%,?
CCOC(=O)c1cn2ccc(C)cc2n1,?,-9,2,-2%,?,?
CC1(Oc2cccc(F)c2)CCN(Cc2ccc(-c3ccccc3)o2)C1 (stereo not given),23µM*,/,0,/,?,/
COc1cc(NC(=O)c2cc(-c3cccs3)on2)cc(OC)c1OC,21µM*,10,-6,3%,16µM*,?
COc1ccc(C(=O)Nc2cc([N+](=O)[O-])ccc2N2CCN(C)CC2)cc1,11µM*,11,-1,5%,?,-4%
Cc1ccc(NS(=O)(=O)c2cccc([N+](=O)[O-])c2)nc1,-8%,-7,-7,9%,-29%,-3%
COc1ccc(CCC(=O)N2CCN(c3ccc([N+](=O)[O-])cc3)CC2)cc1OC,?,2,?,/,15µM*,?
O=C(Nc1cccc(Cl)c1)Nc1csc([N+](=O)[O-])c1,2.9µM*,-5,/,2%,2.3µM*,?
OC(c1ccccn1)(c1ccccn1)c1ccccn1,?,1,14,3%,?,26%
CCOCCn1ccc2c(OCC(=O)NCc3ccc(F)cc3)cccc2c1=O,-22%,/,/,-3%,-27%,/
COc1cccc(NC(=O)C2=C(C)C(=O)OC23CCN(C(C)=O)CC3)c1,-1%,/,/,2%,-5%,/
CCc1ccc(-n2nc(C)c3c(C)cc(=O)n(CC(=O)Nc4cc(Cl)ccc4OC)c32)cc1,0%,/,/,8%,-19%,/
CC(=O)N/N=C(/c1ccccc1)C(O)c1ccccc1 (stereo not given),26%,-11,14,/,9%,8%
